Inconclusive results are not listed. Values without a mark were called inactive. Calls of active or inactive are those of the source. The call rests on the fitted dose curve; in most records, active means well fitted inhibition curve with a large enough effect; inconclusive means small, poorly fitted or top-dose-only effect, or effect the other way; inactive means flat fitted curve, though single readings scatter.
Experiment: VP16 selectivity assay for inhibitors of ROR gamma transcriptional activity
Settings: Drosophila Schneider Gal4-VP16 UAS-luciferase reporter, 20 h; series mostly up to 92.2 µM; activity change, negative = inhibition: at the top concentration
In short: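 Drosophila Schneider cells stably expressing a Gal4-VP16 fusion under a metallothionein promoter and a UAS-driven Photinus luciferase reporter. Compound preincubated 1 hr, copper sulfate added (700 uM final), then 20 hr at ambient temperature before luminescence read.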

SMILES	activity change, negative = inhibition [%]	Potency
COc1cc(O)c(C(CC(=O)N2CCCC(c3ccccc3)C2)c2ccc3c(c2)OCO3)c(OC)c1 (centres undefined)	-14.8	
CCOc1ccc(O)c(C(CC(=O)N2CCCC(C)C2)c2ccc3c(c2)OCO3)c1 (centres undefined)	-27.7	
O=C(CCCOc1ccccc1)Nc1nc2ccccc2[nH]1		14.4 µM (active)
C#CCOc1cc(OC)cc(OC)c1C(CC(=O)N1CCCC(C)C1)c1ccc2c(c1)OCO2 (centres undefined)		45.7 µM (active)
COc1cc(O)c(C(CC(=O)N2CCC(C)CC2)c2ccc(OC)c(OC)c2)c(OC)c1 (centres undefined)	23	
COc1ccc(C(CC(=O)N2CCCC(C)C2)c2ccc3c(c2)OCO3)c(O)c1 (centres undefined)	-16.5	
CC(C)(C)c1ccc([S+](=O)([O-])Nc2ccccc2C(O)(C(F)(F)F)C(F)(F)F)cc1		11.5 µM (active)
CC1CCCN(C(=O)CC(c2ccc3c(c2)OCO3)c2c(O)cccc2Cl)C1 (centres undefined)		40.7 µM (active)
CC(C)(C(=O)Nc1nccs1)C(c1ccccc1)c1ccc(O)cc1 (centres undefined)		36.3 µM (active)
COc1cc(O)c(CCC(=O)N2CCCC(C)C2)c(OC)c1 (centres undefined)	7.03	
CCn1cc(C(=O)O)c(=O)c2cnc(N3CCN(C(=S)NC(=O)c4ccccc4)CC3)nc21		20.4 µM (active)
COc1cc(O)c(C(CC(=O)N2CC(C)OC(C)C2)c2ccc3c(c2)OCO3)c(OC)c1 (centres undefined)	-11.2	
O=C(/C=C/c1ccc(S(=O)(=O)N2CCOCC2)cc1)NC(=S)Nc1ccc(N2CCOCC2)cc1		20.4 µM (active)
CC(C)(C)c1ccc(-c2noc(CCC(=O)Nc3cccnc3)n2)cc1		2.04 µM (active)
COc1cc(O)c(C(CC(=O)N2CCCCC2)c2ccc3c(c2)OCO3)c(OC)c1 (centres undefined)	21.3	
COc1ccc(-c2nnc(-c3ccc(N(C)C)cc3)o2)cc1	-22.8	
CCN(CC)c1ccc(/C=N/n2c(-c3ccccc3Br)n[nH]c2=S)cc1		2.04 µM (active)
Cc1ccc(OCCCC(=O)Nc2nc3ccccc3[nH]2)cc1		18.2 µM (active)
COc1cc(O)c(C(CC(=O)N2CCCC(C)C2)c2ccccc2)c(OC)c1 (centres undefined)	1.81	
COc1cc(O)c(C(CC(=O)N2CCCCC2)c2ccc(C)cc2)c(OC)c1 (centres undefined)	-1.68	
O=S(=O)(c1ccc(NC(=S)N/N=C/c2ccc(Oc3ccccc3)cc2)cc1)N1CCOCC1		2.04 µM (active)
COc1cc(O)c(C(CC(=O)N2CCCC(C)C2)c2ccc(-c3ccccc3)cc2)c(OC)c1 (centres undefined)	-13.7	
COc1cc(O)c(C(CC(=O)N2CCCC(COc3ccc(F)cc3)C2)c2ccc3c(c2)OCO3)c(OC)c1 (centres undefined)	-6.39	
O=C(NC(=S)Nc1nc(-c2ccccc2)cs1)c1cccnc1		25.7 µM (active)
CCC(=O)C1CCCN(C(=O)CC(c2ccc3c(c2)OCO3)c2c(O)cc(OC)cc2OC)C1 (centres undefined)	0.385	
CC(C)[C@H](NC(=O)C1CCN(C(=O)[C@@H]2CCCN2C(=O)OC(C)(C)C)CC1)C(=O)NCc1ccc(F)cc1	13	
COc1ccc(C(CC(=O)N2CCCC(C)C2)c2c(O)cc(OC)cc2OC)c(OC)c1 (centres undefined)	3.14	
CC(C)(C)c1ccc(S(=O)(=O)Nc2ccc(C(O)(C(F)(F)F)C(F)(F)F)cc2)cc1		18.2 µM (active)
COc1ccccc1CNC(=O)[C@@H](NC(=O)C1CCN(C(=O)[C@@H]2CCCN2C(=O)OC(C)(C)C)CC1)C(C)C	6.66	
